Records with an inconclusive call do not appear. Values without a mark were called inactive. Calls of active or inactive are those of the source. Calls come from the whole dose curve; as a rule, active = well fitted inhibition curve with a large enough effect; inconclusive = small, poorly fitted or top-dose-only effect; inactive = flat fitted curve, though single readings scatter.
% is set by controls: 0 for no effect and ±100 for the full control effect; potency is the fitted concentration of half-maximal effect.

This test deals with astro (control astrocytes). As to the kind of experiment: Drug repurposing screens with cells derived from glioblastoma tumor samples (AID 1345199). Note: nearly all actives have a fitted effect of over 40% in size. The settings on record: viability, ATP luminescence, 48 h; series mostly up to 45.9 µM; activity, negative = cell killing: at the top concentration. In outline: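 Primary testing used CD133+ neurospheres from four GBM patients, seven concentrations, 48 h exposure and ATP-based viability; confirmation added three slower-growing patient lines.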
In the case of `C[N+](C)(C)CCOC(=O)CCC(=O)OCC[N+](C)(C)C`, the “activity, negative = cell killing” value is -4.67%. As to `CCc1c(C)[nH]c2c1C(=O)C(CN1CCOCC1)CC2` (stereo unspecified), the “activity, negative = cell killing” value is -19.1% [at 21.2 µM]. As to `COCCOC(=O)C1=C(C)NC(C)=C(C(=O)OC(C)C)C1c1cccc([N+](=O)[O-])c1` (stereo unspecified), the “activity, negative = cell killing” value was -19.2%. With `CN1C(=O)CC[C@H]1c1cccnc1`, the “activity, negative = cell killing” value was -18.8%. Consider `CC(C(=O)O)c1ccc(CC2CCCC2=O)cc1` (stereo unspecified), for which the “activity, negative = cell killing” value is 0.465%. As for `COc1ccc2c(c1OC)C(=O)O[C@@H]2[C@H]1c2c(cc3c(c2OC)OCO3)CCN1C`, the “activity, negative = cell killing” value is -13.2%. Take `Cc1cccc(C)c1NC(=O)C(C)N` (stereo unspecified): the “activity, negative = cell killing” value is -8.75% [at 21.2 µM]. On the same count and under the same terms, then `CC(C)NCC(O)c1cc(O)cc(O)c1` (stereo unspecified), with -16.3%; and `O=C(CCNNC(=O)c1ccncc1)NCc1ccccc1`, with -16.3%. `CCN(CC)CCCN(c1ccccc1)C1Cc2ccccc2C1`: the Potency is 12.6 µM (active). `NC/C=C/C(=O)O`: the “activity, negative = cell killing” value is -1.88%.

Regarding `CCN(Cc1ccncc1)C(=O)C(CO)c1ccccc1` (stereo unspecified), the “activity, negative = cell killing” value was -11.8%. The same measure, in the same setting: then `c1ccc2c(c1)CCCC2C1=NCCN1` (stereo unspecified), with -20.8%; and `CCOC(=O)C1=C(C)NC(C)=C(C(=O)OC)C1c1cccc([N+](=O)[O-])c1` (stereo unspecified), with -21.6%; and `Cc1ccc(=O)n(-c2ccccc2)c1`, with -11.9%. For the compound `CC(N=C(NC#N)Nc1ccncc1)C(C)(C)C` (stereo unspecified), the “activity, negative = cell killing” value is -9.79%. On to `CCCCCN(CCCCC)C(=O)C(CCC(=O)O)NC(=O)c1ccc(Cl)c(Cl)c1` (stereo unspecified), for which the “activity, negative = cell killing” value was -20.7%. As to `OC(CCN1CCCCC1)(c1ccccc1)C1CCCCC1` (stereo unspecified), the “activity, negative = cell killing” value is -20.7%. For the compound `CCNC(=O)N1CCN(CCCC(c2ccc(F)cc2)c2ccc(F)cc2)CC1`, the “activity, negative = cell killing” value was -27.1%. As for `CN1CCN(CC(=O)N2c3ccccc3C(=O)Nc3cccnc32)CC1`, the “activity, negative = cell killing” value was -6.87%. On the same count and under the same terms, then `NC(=O)c1cn(Cc2c(F)cccc2F)nn1`, with -1.8%.
